Measured values published in PubChem BioAssay AID1259343 (VanderVen Lab, College of Veterinary Medicine, Cornell …, 2017).
Hit rate of the full screen: of about 6,200 compounds, about 2,900 (47%) were called active. No stated cut-off is given here; in the data, active means inhibition above about 50%; inactive means the rest. So high a share suggests a set chosen from earlier hits. This is one part of the list.

Test: Mycobacterium tuberculosis growth inhibition, primary screen (AID 1259343)
Details: inhibition: at 10 µM, hits give high values; outcome: 10 uM

Compound | inhibition
CCN=c1scc(-c2ccco2)n1N=Cc1ccc2c(c1)OCO2 | 23.9% (inactive)
Cc1cc(OCCCn2cnc3ccccc32)ccc1[N+](=O)[O-] | 61.1% (active)
O=C(NCCc1ccc(F)cc1)C1Cc2ccccc2O1 (stereo not given) | 70.3% (active)
Nc1ncc(Cc2ccc(F)c(Cl)c2)s1 | -17.6% (inactive)
COc1ccc(CN(C(=O)Nc2cccc(Cl)c2)C2CC2)cc1 | -5.25% (inactive)
COC(=O)C(C)OC(=O)c1c[nH]c2cc(Br)c(Br)cc12 (stereo not given) | 24.9% (inactive)
CN=c1scc(-c2ccc(F)cc2)n1N=Cc1cccc(Br)c1 | 70.2% (active)
Fc1ccc(N=c2scc(-c3ccc(OC(F)F)cc3)n2C2CC2)cc1 | 53.9% (active)
O=C(CCSc1ccc(C(F)(F)F)cn1)Nc1c(Cl)cccc1Cl | 20.9% (inactive)
Cc1c(C(=O)NC2CCCCC2)oc2ccccc12 | 90.9% (active)
CN(C)C(=O)On1nnc2ccccc21 | 26.9% (inactive)
CCOc1ccc(NC(=O)c2cn(-c3cc(N4CCOCC4)ncn3)cn2)cc1 | 74.7% (active)
Cc1cc(OCC2CN(C(=O)Cc3ccc4c(c3)OCO4)CCO2)ccc1Cl (stereo not given) | 65.7% (active)
CCCCCCc1ccc(C(=O)Nc2ccc(-n3nc(OC)nc3-c3ccc4c(c3)OCO4)cc2)cc1 | 56.7% (active)
COc1cccc(-c2cnnc(NCc3ccccc3OC)n2)c1 | 21.6% (inactive)
COCC(=O)N1CCC(C(=O)Nc2ccc(-c3cccc(C)c3)cc2)CC1 | inactive
Cc1ccc(S(=O)(=O)NCC(C)n2nc(C)cc2C)cc1 (stereo not given) | 10.1% (inactive)
C=CCSc1nc2sc(C(=O)O)c(C)c2c(=O)[nH]1 | 26.3% (inactive)
N#Cc1ccc(OS(=O)(=O)c2ccc(F)cc2)cc1 | 29.4% (inactive)
COc1ccc(COc2ccccc2NC(C)=O)cc1Br | 36.3% (inactive)
CCOc1ccccc1N=Cc1c(C)c(C#N)c2[nH]c3ccccc3n2c1=O | 1.57% (inactive)
CC(C)c1ccc(C#N)c(SC2CC(=O)N(c3ccc(Br)cc3)C2=O)n1 (stereo not given) | 10.7% (inactive)
CN(C)C(=S)SSC(=S)N(C)C | 102% (active)
COc1ccc(Br)cc1CN(C)CC(=O)Nc1cc(Cl)cc(Cl)c1 | -7.89% (inactive)
Cc1nc(N)sc1-c1ccc([N+](=O)[O-])o1 | -7.32% (inactive)
COc1c(Br)cc(Cl)cc1S(=O)(=O)NCCc1ccccc1 | 18% (inactive)
Oc1ccc(Br)cc1C=NNc1ccc(F)cc1F | 58.9% (active)

Compound | inhibition
CCc1c(C)nc(-n2nc(C)cc2NC(=O)C23CC4CC(CC(C4)C2)C3)[nH]c1=O | -26.4% (inactive)
S=C(Nc1cccc(I)c1)NC1CCCCC1 | 93.2% (active)
COc1ccc(/C=C/c2nc3cc(C)ccc3s2)cc1O | 23.6% (inactive)
O=C(COc1cccc(Cl)c1)N1CCC(CCc2ccc3c(c2)OCO3)CC1 | 43.2% (inactive)
O=C(CSc1ncnc2sc3c(c12)CCCC3)N1CCOCC1 | 102% (active)
Clc1ccc(Cn2ccnc2CNc2ccccc2)c(Cl)c1 | 28.2% (inactive)
N#Cc1ccc(C(=O)Nc2ccccc2N2CCCCCC2)cc1 | 39.7% (inactive)
Fc1ccc(NN=Cc2ccc3c(c2)OCO3)c(F)c1 | 81.8% (active)
CCOC(=O)c1nn(-c2ccc(C)cc2)c(=O)cc1NC(=O)C1CCCC1 | -7.9% (inactive)
COc1ccc(-c2cc(C(F)(F)F)nc(S(C)(=O)=O)n2)cc1 | 101% (active)
Cc1cc(O)c(CN2CCOCC2)c2c1C(=O)/C(=C/c1cc3cc(Br)ccc3o1)O2 | 45.4% (inactive)
CCCC(C)NC(=O)Cn1cnc2cc(F)ccc2c1=O (stereo not given) | 86.9% (active)
CSc1nc2cc(NC(=S)NC(=O)c3ccccc3)ccc2s1 | 91.3% (active)
CCOc1cc(C=NNc2nc(C)cs2)ccc1OC | 72% (active)
CCOC(=O)Cn1c(=NC(=O)c2cc(C)no2)sc2cccc(F)c21 | 49.7% (inactive)
COc1ccc(NC(=O)c2ccc(=O)n(C)c2)cc1Br | 2.47% (inactive)
O=C(O)c1cn(Cc2ccccc2)nc1OCc1ccccc1 | 72.7% (active)
COc1ccc(CN2CCN(C(c3ccc(F)cc3)c3ccc(F)cc3)CC2)c(OC)c1OC | 29.5% (inactive)
COc1cccc(OCCCOc2ccc(/C=C3\C(=N)N4N=CSC4=NC3=O)cc2)c1 | 88.5% (active)
S=C(Nc1ccccn1)NC1CC2CCC1C2 (stereo not given) | 97.7% (active)
COc1ccccc1NC(=O)c1ccc2noc(-c3ccccc3)c2c1 | 42.1% (inactive)
COC(=O)c1ccc(NS(=O)(=O)c2ccccc2Br)s1 | 43.4% (inactive)
CCn1c(O)c(C=NC2CCCCCC2)c(=O)n(CC)c1=S | 102% (active)
S=c1[nH]nc(COc2ccc(Cl)cc2)o1 | 91.8% (active)
COC(=O)c1ccc(CSc2ncnc3c2nnn3Cc2ccc(F)cc2)o1 | 3.1% (inactive)
Oc1cc(OCCN2CCN(Cc3ccc4c(c3)OCO4)CC2)ccc1-c1[nH]ncc1-c1ccccc1 | 81.6% (active)
C=C(C)CSc1n[nH]c(=S)s1 | 58.8% (active)

Compound | inhibition
Cc1cc(C)cc(Nc2ncc([N+](=O)[O-])cc2[N+](=O)[O-])c1 | 92.8% (active)
O=C(NC1CC1)c1c(NC(=O)C23CC4CC(CC(C4)C2)C3)sc2c1CCCC2 | 41.1% (inactive)
C=Cc1ccc(Cn2c(C)c(C(=O)Nc3ccc(OC)c(OC)c3)sc2=O)cc1 | -5.14% (inactive)
CNC(Cc1ccc(Br)cc1)Cc1ccc(Br)cc1 | 68.1% (active)
NC(=O)c1ccnc(N2CCN(Cc3ccc(Cl)c(Cl)c3)CC2)c1 | 89.4% (active)
S=c1[nH]nc(CSc2nc3ccccc3s2)o1 | -31.5% (inactive)
Nc1nc(-c2ccc(Oc3ccccc3)cc2)cs1 | 17.5% (inactive)
S=c1nc(-c2ccc(Br)cc2)[nH][nH]1 | -31.4% (inactive)
CC(C)=CCc1c(O)ccc(C(=O)Cc2ccccc2)c1O | 59.8% (active)
NC(Cc1ccccc1)c1csc(Nc2nncc3ccccc23)n1 (stereo not given) | 89.8% (active)
CC1(C)CC(=O)CC(=NNC(=S)NC2CCCCC2)C1 | 34.4% (inactive)
CN(Cc1cc(-c2ccncc2)no1)Cc1ccc(Cl)s1 | 54.1% (active)
COc1cccc(-c2ccccc2NC(=O)C2CCN(Cc3cccc(C)n3)CC2)c1 | 99.6% (active)
Cc1ccc(O)c(C(=O)N(C)Cc2ccccc2C(F)(F)F)c1 | 14.5% (inactive)
O=C1COc2ccc(C(=O)C=Cc3ccc4ccccc4c3)cc2N1 | 62.3% (active)
Cc1cc(=O)[nH]c(-n2nc(C3CC3)cc2NC(=O)C(C)(C)Oc2ccc(Cl)cc2)n1 | 98.2% (active)
CCc1nc2sc3c(NCC4CCCO4)ncnc3c2c2c1CCCC2 (stereo not given) | 57.2% (active)
CCC1=NOC(c2nc3sc(C(C)(C)C)cc3c(=O)[nH]2)C1 (stereo not given) | 25.8% (inactive)
CC(C)Cc1nc(CS(=O)(=O)C/C=C/c2ccccc2)no1 | 43.6% (inactive)
Cc1c(Br)c(C(F)(F)F)nn1CC(=O)Nc1ccc(Oc2cc([N+](=O)[O-])cc([N+](=O)[O-])c2)cc1 | 61.4% (active)
CC(C)c1ccc(-c2noc(CN(C)c3ccccc3)n2)cc1 | 63.2% (active)
Cc1ccc(OCCCCNC(=O)c2ccc(Br)o2)cc1 | 92.2% (active)
CCc1ccc(-c2ccc(=O)n(Cc3ccccc3C)n2)cc1 | 14.8% (inactive)
CC[n+]1c(C)csc1Nc1ccc(N=Nc2ccccc2)cc1 | -14.7% (inactive)
CN(Cc1ccc2ccccc2c1)C(=O)COc1ccccc1F | 38.5% (inactive)
N#CC(C#N)=C1C=C2C=C(N3CCCCC3)CCC2CC1 (stereo not given) | 49% (inactive)
Nc1cc(F)c(N2CC3CCC2C3)cc1C(=O)O (stereo not given) | 36.3% (inactive)

Compound | inhibition
COc1ccc(NC(=O)c2sc(=O)n(Cc3ccccc3)c2C)cc1 | 5.9% (inactive)
CCc1ccc(C(C)NC(=O)c2ccc(S(=O)(=O)C(F)F)cc2)cc1 (stereo not given) | -35.3% (inactive)
CCOC(=O)C(C)Oc1ccc2c(=O)c(Oc3ccc(OCC)cc3)coc2c1 (stereo not given) | 22.8% (inactive)
Cc1ccc(NC(=O)Cc2ccc(OC(F)F)cc2)cc1F | 48.2% (inactive)
C=CCN=c1scc(-c2ccccc2F)n1N=Cc1ccc2c(c1)OCCO2 | 9.72% (inactive)
CCc1ccc(NCC(=O)Nc2ccc(I)cc2C)cc1 | 53.6% (active)
CN=c1scc(-c2c(-c3ccccc3)n(C)c3ccccc23)n1C | 25.1% (inactive)
COc1ccc(-c2ccc(NC(=O)c3cccnc3)c(C)c2)c(OC)c1OC | 40.8% (inactive)
CCC(C)(C)NC(=O)COC(=O)c1ccc(-c2ccc(O)cc2)cc1 | 50.1% (active)
CSc1nc2ccc(N=Cc3c[nH]c4ccccc34)cc2s1 | 95.1% (active)
O=C(c1cccs1)c1coc2ccc(Cl)cc2c1=O | 43.6% (inactive)
COc1ccc(OCCCOc2ccc([N+](=O)[O-])cc2Cl)cc1 | 37.7% (inactive)
O=C(O)c1cc2cc(Cl)ccc2[nH]1 | 56.1% (active)
c1ccc(-c2nc(-c3ccc4c(c3)OCO4)cs2)cc1 | -16.4% (inactive)
CCCc1cc(=O)[nH]c(-n2nc(C)cc2NC(=O)c2ccc(C(F)(F)F)cc2)n1 | 102% (active)
COc1cc(C=NN=c2sc3ccccc3n2C)cc(OC)c1O | 68.8% (active)
CN(C)c1cc(-c2noc(Cc3ccccc3Cl)n2)ccn1 | 67% (active)
COc1ccc(NC(=S)Nc2ccc3cn[nH]c3c2)cc1 | 68.9% (active)
O=C(/C=C/c1ccc(O)c(O)c1)OCCc1ccccc1 | 102% (active)
CN(Cc1ccccc1)c1ncnc(Oc2ccc3c(c2)OCO3)c1N | 28% (inactive)
C=CCC1SC(=NN=Cc2cccs2)NC1=O (stereo not given) | 22.9% (inactive)
CCc1noc(CSC2=Nc3ccccc3CS2)n1 | 23% (inactive)
c1cc2c(cc1Oc1nc(CN3CCOCC3)nc3sc4c(c13)CCC4)CCC2 | 22.2% (inactive)
O=S(=O)(Nc1ccc(F)c(Cl)c1)c1ccc(Cl)s1 | 52.7% (active)
